According to PubChem BioAssay (Tox21):
Results filed as inconclusive are left out. A call without a number means that no potency is given here. Calls of active or inactive are those of the source. Calls come from the whole dose curve; as a rule, active = well fitted cell-killing curve with a large enough effect in the repeat runs; inconclusive = weak or mixed curves, or effect the other way; inactive = flat fitted curve, though single readings scatter.

experiment: Human pregnane X receptor (PXR) small molecule agonists, qHTS cell viability counter screen (AID 1346977); conditions: PXR-Luc HepG2 viability, CellTiter-Fluor, 24 h; series mostly up to 92.4 µM; note: nearly all actives have a fitted effect of over 50% in size
From the text: U.S. Tox21 Program National Center for Advancing Translational Sciences [NCATS] NIH Chemical Genomics Center [NCGC] U.S. Environmental Protection Agency [EPA] National Institutes of Environmental Health Sciences [NIEHS] National Toxicology Program [NTP] U.S. Food and Drug Administration [FDA] Tox21 Assay Overview: The human pregnane X receptor (hPXR) regulates the expression of several drug metabolizing enzymes and induction of these proteins is a major mechanism for developing drug resistance in cancer. One such key enzyme catalyzing the drug metabolism is cytochrome P450 3A4 (CYP3A4). Changes in CYP3A4 expression affect drug metabolism, thereby reducing the therapeutic efficacy and altering toxicological response to a drug and which finally causes adverse drug interaction. To screen Tox21 libraries for compounds that activate hPXR-mediated CYP3A4 gene expression, PXR-Luc HepG2 cells were used. Also cytotoxicity of the compounds was tested in parallel by measuring the cell viability using CellTiter-Fluor assay system in the same wells.
Tox21 Assay Protocol Summary: PXR-Luc HepG2 cells were dispensed at 2,000 per well in 5uL of assay medium containing 5% charcoal-stripped FBS into white solid bottom 1536-well plates (Corning Life Sciences, Corning, NY) using a Multidrop Combi (Thermo Scientific, Waltham, MA) dispenser. The assay plates were incubated at 37 C and 5% CO2 for 5hr, and then 23nL of compounds dissolved in DMSO and positive control were transferred using a Pintool station (Wako, San Diego, CA). The assay plates were incubated at 37C and 5% CO2 for 24hr. For cytotoxicity read, after 23hr incubation at 37C, 1uL CellTiter-Fluor reagent (Promega Corporation, Madison, WI) was added to each well of the assay plates using Flying Reagent Dispenser (FRD, Aurora Discovery, San Diego, CA). After 1hr incubation at 37C and 5% CO2, the fluorescence signal was quantified using a ViewLux plate reader (PerkinElmer, Shelton, CT).
Potency is the fitted concentration of half-maximal effect.

SMILES | Potency
CC(C)C=O | inactive
C=CCc1ccccc1OCC(O)CNC(C)C (stereo not given) | inactive
CC(CCC(=O)O)C(=O)O (stereo not given) | inactive
CC(C)(c1ccccc1)c1ccccc1 | inactive
Cc1cccc(O)c1N | inactive
O=C=Nc1ccc(Cl)c(Cl)c1 | inactive
CC/C=C1/OC(=O)c2ccccc21 | inactive
CCOC(=O)[C@H](CCc1ccccc1)N[C@@H](C)C(=O)N(CC(=O)O)C1Cc2ccccc2C1 | inactive
C=C(C)CCCC(C)CCO (stereo not given) | inactive
C[C@H]1C[C@H](O)c2ccsc2S1(=O)=O | inactive
C=C/C(C)=C/C/C=C(\C)CCC=C(C)C | inactive
C[C@H]1c2cccc(O)c2C(O)=C2C(=O)[C@]3(O)C(O)=C(C(N)=O)C(=O)[C@@H](N(C)C)[C@@H]3[C@@H](O)[C@@H]21 | inactive
Cc1ccc(CO)cc1 | inactive
C=C(C)[C@@H]1CCC2=CCC[C@@H](C)[C@]2(C)C1 | inactive
CS(=O)(=O)c1ccc(-c2cn3ccccc3n2)cc1 | inactive
CN(C(=O)CN(CCO)CC(=O)N(C)C(C)(C)Cc1ccccc1)C(C)(C)Cc1ccccc1 | inactive
CCOC(=O)OC(C)OC(=O)[C@@H]1N2C(=O)[C@@H](NC(=O)[C@H](N)c3ccccc3)[C@H]2SC1(C)C (stereo not given in full) | inactive
CCCCCC[C@@H](O)C/C=C\CCCCCCCC(=O)O | inactive
Cc1cc(C)c(N)cc1C | inactive
CN1CCCC(CC2c3ccccc3Sc3ccccc32)C1 (stereo not given) | 29.8 µM (active)

SMILES | Potency
OCCN1CCN(CCCN2c3ccccc3Sc3ccc(Cl)cc32)CC1 | 29.8 µM (active)
C=C(C)C(=O)OCCOCCOC(=O)C(=C)C | inactive
CC=C(Cl)Cl | inactive
N#CCc1ccc(Cl)cc1Cl | inactive
CCOC(=O)c1ccc(I)cc1 | inactive
CN1C(=O)c2ccccc2C1=O | inactive
CN1C[C@H](C(=O)N[C@]2(C)O[C@@]3(O)[C@@H]4CCCN4C(=O)[C@H](Cc4ccccc4)N3C2=O)C[C@@H]2c3cccc4[nH]cc(c34)C[C@H]21 | 21.1 µM (active)
CC(C)C(O)(c1ccc(OC(F)(F)F)cc1)c1cncnc1 (stereo not given) | inactive
CC(=O)Nc1ccc(C)cc1C | inactive
CC(=O)c1ccc([N+](=O)[O-])cc1 | inactive
CC(C)c1nc(CN(C)C(=O)N[C@H](C(=O)N[C@@H](Cc2ccccc2)C[C@H](O)[C@H](Cc2ccccc2)NC(=O)OCc2cncs2)C(C)C)cs1 | 9.44 µM (active)
N#CCCN(CCO)CCO | inactive
CC(C)=CCC/C(C)=C/CC/C(C)=C/CCC(=O)OC/C=C(\C)CCC=C(C)C | inactive
O=C(OC(=O)c1ccccc1)c1ccccc1 | inactive
CC1CC(OC(=O)C(O)c2ccccc2)CC(C)(C)N1C (stereo not given) | inactive
CC(=O)NC1(c2cccc(F)c2)CCN(CC[C@@]2(c3ccc(Cl)c(Cl)c3)CN(c3ccccc3)C(=O)CO2)CC1 | 34.5 µM (active)
C=C1C[C@@]23CC[C@H]4[C@@](C)(CCC[C@@]4(C)C(=O)O[C@@H]4O[C@H](CO)[C@@H](O)[C@H](O)[C@H]4O)[C@@H]2CC[C@]1(O[C@@H]1O[C@H](CO)[C@@H](O)[C@H](O[C@@H]2O[C@H](CO)[C@@H](O)[C@H](O)[C@H]2O)[C@H]1O[C@@H]1O[C@H](CO)[C@@H](O)[C@H](O)[C@H]1O)C3 | inactive
C[C@]1(Cn2ccnn2)[C@H](C(=O)O)N2C(=O)C[C@H]2S1(=O)=O | inactive
C=C(C)C(=O)OCCCCCCCCCCCCC | inactive
CN1C(=O)N(c2ccccc2Br)Cc2cnc(Nc3ccc4c(c3)OCC(CO)O4)nc21 (stereo not given) | 30.6 µM (active)
